A selection: hits, their analogues and other compounds. The true share with any hit is near 15%.
TDP1 cell noCPT – qHTS for Inhibitors of human tyrosyl-DNA phosphodiesterase 1 (TDP1): qHTS in cells in absence of CPT; DT40 Tdp1-/- hTDP1 cells, no CPT, ATP luminescence, 48 h; 420,000 tested, 15% active; Potency, µM (doses to about 46.2 µM), for inactives: at the top dose activity change, negative = growth inhibition, hits mostly inhibitors; also: nearly all actives have a fitted effect of over 55% in size
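Cells were dispensed at 400 per well, compounds added by pin tool, plates incubated ≥48 hr at 37 °C, then CellTiter-Glo added for 30 min at room temperature before luminescence reading. Line: DT40 Tdp1-/- complemented with hTDP1; camptothecin omitted.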
12-LOX inh – blocks human arachidonate 12S-lipoxygenase. purified 12hLO, xylenol orange hydroperoxide absorbance. AID 1671190. P18054. 580,000 tested, 1.1% active. Potency, µM (doses to about 108 µM), for the others: top-dose activity change, negative = inhibition, actives largely listed as inhibitors
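Purified human 12hLO (150 nM final) in 25 mM Hepes, 0.01% Triton X-100, pH 7.0 was preincubated 15 min at room temperature with compound. Then 40 uM arachidonic acid was added, 30 min. Hydroperoxide was read by Fe-XO absorbance ratio 573/405 nm.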
RORgamma inh – ROR gamma (mouse) transcription inhibition; P51450; Drosophila S2 Gal4-RORgamma UAS-luciferase reporter, 20 h; Potency, µM (doses to about 53.6 µM), for the others: at the top dose activity change, negative = inhibition, usual class: inhibitors; 310,000 tested, 5.4% active; AID 2551; also: nearly all actives have a fitted effect of over 60% in size
Target sequence (P51450 whole entry, looked up, the tested form may be a part): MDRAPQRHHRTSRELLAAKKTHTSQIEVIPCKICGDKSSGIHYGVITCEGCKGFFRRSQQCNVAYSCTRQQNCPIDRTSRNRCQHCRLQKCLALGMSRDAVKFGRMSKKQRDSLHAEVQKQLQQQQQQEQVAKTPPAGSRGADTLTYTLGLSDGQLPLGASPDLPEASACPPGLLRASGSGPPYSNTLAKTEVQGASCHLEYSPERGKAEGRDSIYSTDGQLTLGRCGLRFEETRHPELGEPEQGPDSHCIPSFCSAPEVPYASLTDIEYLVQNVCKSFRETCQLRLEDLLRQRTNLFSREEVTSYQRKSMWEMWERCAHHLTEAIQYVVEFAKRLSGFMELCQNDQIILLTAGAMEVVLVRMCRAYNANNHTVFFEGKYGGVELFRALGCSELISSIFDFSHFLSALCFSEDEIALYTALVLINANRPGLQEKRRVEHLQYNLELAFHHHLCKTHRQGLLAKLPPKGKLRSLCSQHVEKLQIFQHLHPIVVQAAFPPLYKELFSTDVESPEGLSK
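Compounds are pin-transferred onto Drosophila Schneider cells expressing a copper-inducible Gal4–ROR gamma transactivation domain fusion. After 1 hr, copper sulfate is added to 700 uM final; luciferase is read 20 hr later.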
DT40 TDP1 CPT – DT40-hTDP1 cell growth loss with CPT. Potency, µM (titrated, usually from 46.2 µM), for inactives: top-dose activity change, negative = growth inhibition, usual class: inhibitors. chicken DT40 Tdp1-/-;hTDP1 cells + 20 nM CPT, ATP luminescence, 48 h. AID 686979. 420,000 tested, 12% active; also: nearly all actives have a fitted effect of over 55% in size
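Chicken DT40 Tdp1-/- cells stably complemented with human TDP1 were seeded at 400 cells/well in medium containing 20 nM camptothecin, exposed to pin-transferred compounds, and grown at 37 °C for at least 48 hr. Viability was read as ATP luminescence.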
Gal4-VP16 FLuc – inhibits Gal4-VP16 luciferase reporter, ROR gamma counter-screen; Drosophila S2 Gal4-VP16 UAS-luciferase, luminescence, 20 h; Potency, µM (doses to about 53.6 µM), without a hit: at the top dose activity, negative = inhibition, hits mostly inhibitors; 310,000 tested, 3.5% active; AID 2546;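 also: Gal4-VP16 expression switched on by copper sulfate through the metallothionein promoter; nearly all actives have a fitted effect of over 50% in size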
ELG1 repair inh – inhibitors of ELG1-dependent DNA repair in HEK293T cells | HEK293T ELG1-luciferase reporter, luminescence, 16 h; DNA damage induced by 5-fluorouridine | Potency, µM (doses to about 46.1 µM), for inactives: at the highest dose activity change, negative = inhibition, usual class: inhibitors | 330,000 tested, 2.3% active | AID 504467; also: nearly all actives have a fitted effect of over 55% in size
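HEK293T cells expressing luciferase-tagged ELG1 (2,000/well) received 5-Fluorouridine plus compound or DMSO for 16 hr at 37 °C. Luciferase was read by ONE-Glo luminescence after 30 min at room temperature.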
* = called active by the depositor; ? = inconclusive; . = no result given; [ ] = remark or other dose. Calls follow the shape of the dose curve; as a rule, active = well fitted curve in the direction sought with a large enough effect; inconclusive = small, poorly fitted or top-dose-only effect, or another doubt; inactive = no such curve, though single readings can be large; an effect the other way counts as inactive or inconclusive. % is scaled to controls: 0 for no effect and ±100 for the full control effect; potency is read from the fitted curve at half-maximal effect.

SMILES	TDP1 cell noCPT	12-LOX inh	RORgamma inh	DT40 TDP1 CPT	Gal4-VP16 FLuc	ELG1 repair inh
CC[C@@]1(C(=O)OC)N[C@H](CN(C)C(=O)c2ccc(F)cc2)[C@@H]2C(=O)N(C)C(=O)[C@@H]21	-4.3%	8.91µM*	.	3.9%	.	4.6%
COc1ccccc1CN1C[C@@H]2C[C@@H](c3ccccc3C)N3CCC[C@@]23C1=O	29.1µM*	-9.0%	14.1%	?	-4.2%	10.8%
COc1ccc(CN2[C@@H](CC(C)=O)c3ccc(/C=C/C(C)=O)cc3S2(=O)=O)cc1	9.2µM*	-0.2%	.	7.31µM*	.	.
CCOC(=O)Nc1ccc(C(=O)OC)cc1	.	-9.1%	.	.	.	.
CCCCCC(=O)Nc1nc(C)c(-c2csc(Nc3ccccc3OC)n2)s1	18.4µM*	-29.5%	-12.2%	23.1µM*	2.9%	?
Cc1ccc(-c2nc(C3CCCN(S(=O)(=O)c4ccc(C(C)(C)C)cc4)C3)no2)cc1 (configuration not stated)	?	3.5%[57.4 µM]	-33.1%	?	6.2%	5.1%
CN(C)CCCN(C(=O)c1ccc(S(=O)(=O)N2CCCCC2)cc1)c1nc2cc3c(cc2s1)OCO3	?	82.4%	-38.2%	23.1µM*	-15.6%	?
CCC(=O)N1CCN(c2nc3c(s2)CC(C(=O)Nc2ccc(OC)cc2)CC3)CC1 (configuration not stated)	.	24.9%	.	.	.	.
COc1ccc(-c2cc(C(F)(F)F)n3nc(C(=O)N4CCN(C(=O)c5ccco5)CC4)cc3n2)cc1	20.6µM*	-22.8%	-0.2%	14.6µM*	-2.2%	?
CCn1c2ccccc2c2cc(NC(=O)COc3ccccc3)ccc21	23.1µM*	-14.4%	14.7%	18.4µM*	-0.4%	12.8%
COc1ccc(/C=C2\SC(=O)NC2=S)cc1OC	?	39.8µM*	?	10.3µM*	?	?
CCOC(=O)c1c(C)[nH]c(C)c1C=O	-3.8%	18.0%	-1.4%	-20.1%	1.8%	?
COc1cccc(NC(=O)C2N(C(C)C)C(=O)C23CCCC3)c1 (configuration not stated)	.	47.9%	.	.	.	.
Cc1ccc(C(=O)C[n+]2ccc3ccccc3c2)cc1	14.6µM*	-8.7%	-1.2%	?	2.0%	?
CCc1nc2c(OCc3ccc(Cl)cc3)cccn2c1N(C)C(=O)c1ccccc1F	?	-6.0%	.	?	.	.
COc1ccc(CCNC(=O)c2cc(C3CC3)nc3c2cnn3C(C)C)cc1	18.4µM*	-26.8%	.	?	.	?
COC(=O)N(C)CC(=O)NC1CCCCC1C (configuration not stated)	.	-15.6%	.	.	.	.
COc1ccc2c(c1)c(C(=O)N/N=C/c1cccc(Br)c1)c(C)n2C	10.3µM*	-11.4%	-34.0%	?	0.7%	-7.6%
CCn1c(=O)n(CC)c2cc(S(=O)(=O)c3ccccc3)c(NC(=O)c3c(F)cccc3F)cc21	.	-43.9%	.	.	.	.
Cc1cc(C)n(CC(=O)N2CCc3nn(C)c(=O)n3CC2)n1	.	37.6%	.	.	.	.
